# Results from PubChem BioAssay (NCATS).
# Results filed as inconclusive are left out. A call without a number means that no potency is given here. Calls of active or inactive are those of the source. Unless noted, calls come from the whole dose curve; as a rule, active = well fitted curve in the direction sought with a large enough effect; inconclusive = small, poorly fitted or top-dose-only effect, or another doubt; inactive = no such curve, though single readings can be large; an effect the other way counts as inactive or inconclusive.
# Experiments:
# [1] = target: Cytochrome P450 3A4 (Homo sapiens) (UniProt P08684); test: qHTS Assay for Inhibitors and Substrates of Cytochrome P450 3A4 (AID 884); note: nearly all actives have a fitted effect of over 50% in size; note: potency is the fitted concentration of half-maximal effect
# Method in brief: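 20 nM human CYP3A4 with 25 uM Luciferin-PPXE (at KM) in 200 mM KPO4, preincubated 10 min with compound; NADPH regeneration started a 60 min RT reaction. Luciferin detected by luminescence, normalized to 57 uM ketoconazole as full inhibition.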
# [2] = target: Cytochrome P450 3A4 (Homo sapiens) (UniProt P08684); test: qHTS Assay for Activators of Cytochrome P450 3A4 (AID 885); note: nearly all actives have a fitted effect of over 65% in size
# Method in brief: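 Quantitative HTS format: compounds preincubated with 20nM human CYP3A4 and Luciferin-PPXE substrate at KM, reaction started by NADPH regeneration, stopped after 60 min, luciferase luminescence read 20 min later.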
# [3] = Confirmation and Secondary Assay for Modulators of Hemoglobin Beta Chain Splicing at IVS2 654 locus (AID 910)
# Method in brief: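 HeLa cells stably carrying EGFP interrupted by mutant beta-globin IVS2-654 intron (CMV-driven) were treated with compound for 2 days at 37C; corrected splicing was scored as total peak GFP intensity per well (488 nm excitation, 500-520 nm emission).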
# [4] = Confirmation and Secondary Assay for Modulators of Hemoglobin Beta Chain Splicing at IVS2 705 locus (AID 930);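 note: HeLa cells stably expressing the EGFP-705 splicing reporter; GFP fluorescence per well restored by corrected splicing of the IVS2-705 intron in EGFP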
# Method in brief: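 Read-out: total peak GFP fluorescence per well (488 nm excitation, 500-520 nm emission) by laser-scanning cytometry. Cells: HeLa EGFP-705 splicing reporter, 2 days compound exposure in Optimem/2% FCS.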
# [5] = qHTS Assay for Lipid Storage Modulators (AID 1519; calls by dose curve); details: Drosophila S3 cells, BODIPY lipid droplet/cell ratio, laser cytometry, cells loaded with oleic acid; for activity change, negative = inhibition: at 57.5 µM (top of the series)
# Method in brief: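 Cells seeded at 5,000 per well were treated with compounds over a concentration series and loaded with oleic acid (400 uM, as added). Lipid droplet fluorescence (488 nm excitation, 500-530 nm channel) was read by laser-scanning cytometry and normalized to 20 uM Triacsin C.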
# [6] = target: Ubiquitin carboxyl-terminal hydrolase 1 (Homo sapiens) (UniProt O94782); test: Inhibitors of USP1/UAF1: Pilot qHTS (AID 504865);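 note: rhodamine fluorescence freed from ubiquitin-rhodamine substrate followed over time; top concentration of the series differs between compounds; nearly all actives have a fitted effect of over 35% in size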
# Method in brief: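 Deubiquitinase activity followed as kinetic rhodamine fluorescence release from 150 nM Ub-Rho. 1 nM USP1/UAF1 with compound, after 15 min room-temperature preincubation, in HEPES pH 7.8 buffer containing TCEP, EDTA, BSA and Tween-20.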
# [7] = target: Peroxisome proliferator-activated receptor alpha (Homo sapiens) (UniProt Q07869); test: qHTS assay for small molecule agonists of the peroxisome proliferator-activated receptor alpha (PPARalpha) signaling pathway (AID 651778); details: PathHunter PPARalpha complementation, chemiluminescence, 6 h; stronger effect = higher value
# Method in brief: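 Cells plated at 2,000/well and held overnight at 37 C, 5% CO2, then compound added by pin tool for 6 hr; after PathHunter detection reagent and 60 min at room temperature, chemiluminescence from enzyme complementation was read.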
# [8] = qHTS assay for cell viability of HEK293 cells (AID 743288); details: ATP luminescence (CellTiter-Glo), 18 h; max response: stronger effect = lower value; note: nearly all actives have a fitted effect of over 50% in size
# Method in brief: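 Total intracellular ATP, measured with a luciferase-coupled reagent, indicates the number of viable HEK293 cells. Exposure to test chemicals lasts 18 h at 37 C in 1,536-well format at 2,000 cells/well.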
# [9] = measured here: cell count channel max response
# [10] = measured here: lipid channel max response
# Ubiquitin carboxyl-terminal hydrolase 1 (Homo sapiens), sequence (O94782 whole entry, looked up): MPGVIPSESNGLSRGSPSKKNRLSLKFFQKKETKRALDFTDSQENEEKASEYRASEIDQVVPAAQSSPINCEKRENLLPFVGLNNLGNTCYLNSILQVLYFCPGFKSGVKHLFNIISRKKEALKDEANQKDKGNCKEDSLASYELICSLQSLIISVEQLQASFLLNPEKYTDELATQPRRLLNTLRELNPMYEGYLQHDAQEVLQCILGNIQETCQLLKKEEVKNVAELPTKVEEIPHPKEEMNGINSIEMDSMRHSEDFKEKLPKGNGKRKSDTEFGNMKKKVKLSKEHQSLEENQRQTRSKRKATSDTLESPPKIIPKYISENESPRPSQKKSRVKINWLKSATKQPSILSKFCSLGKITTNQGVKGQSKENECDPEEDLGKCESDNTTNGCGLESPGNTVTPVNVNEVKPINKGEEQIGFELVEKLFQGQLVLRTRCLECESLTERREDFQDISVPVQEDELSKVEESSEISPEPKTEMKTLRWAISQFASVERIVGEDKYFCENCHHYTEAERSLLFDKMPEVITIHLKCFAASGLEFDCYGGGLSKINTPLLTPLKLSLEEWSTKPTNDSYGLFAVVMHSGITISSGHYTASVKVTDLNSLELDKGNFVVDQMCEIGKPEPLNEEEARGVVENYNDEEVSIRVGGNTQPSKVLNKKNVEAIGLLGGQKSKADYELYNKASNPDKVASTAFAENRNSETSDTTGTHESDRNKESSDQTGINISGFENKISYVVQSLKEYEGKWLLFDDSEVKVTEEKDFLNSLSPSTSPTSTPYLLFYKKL
# Cytochrome P450 3A4 (Homo sapiens), sequence (P08684 whole entry, looked up): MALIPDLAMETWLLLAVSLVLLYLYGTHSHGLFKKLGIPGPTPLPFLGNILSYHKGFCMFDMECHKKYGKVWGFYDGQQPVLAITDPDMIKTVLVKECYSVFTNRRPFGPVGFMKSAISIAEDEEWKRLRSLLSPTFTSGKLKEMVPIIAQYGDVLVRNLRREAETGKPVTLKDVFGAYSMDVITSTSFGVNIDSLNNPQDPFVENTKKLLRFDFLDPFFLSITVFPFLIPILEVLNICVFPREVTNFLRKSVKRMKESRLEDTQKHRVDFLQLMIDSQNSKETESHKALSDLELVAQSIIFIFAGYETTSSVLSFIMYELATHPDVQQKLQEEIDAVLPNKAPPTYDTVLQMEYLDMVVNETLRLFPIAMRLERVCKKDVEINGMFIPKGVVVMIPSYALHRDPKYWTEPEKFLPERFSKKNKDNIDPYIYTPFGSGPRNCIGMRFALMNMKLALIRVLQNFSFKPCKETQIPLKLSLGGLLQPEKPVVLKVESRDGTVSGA
# Peroxisome proliferator-activated receptor alpha (Homo sapiens), sequence (Q07869 whole entry, looked up): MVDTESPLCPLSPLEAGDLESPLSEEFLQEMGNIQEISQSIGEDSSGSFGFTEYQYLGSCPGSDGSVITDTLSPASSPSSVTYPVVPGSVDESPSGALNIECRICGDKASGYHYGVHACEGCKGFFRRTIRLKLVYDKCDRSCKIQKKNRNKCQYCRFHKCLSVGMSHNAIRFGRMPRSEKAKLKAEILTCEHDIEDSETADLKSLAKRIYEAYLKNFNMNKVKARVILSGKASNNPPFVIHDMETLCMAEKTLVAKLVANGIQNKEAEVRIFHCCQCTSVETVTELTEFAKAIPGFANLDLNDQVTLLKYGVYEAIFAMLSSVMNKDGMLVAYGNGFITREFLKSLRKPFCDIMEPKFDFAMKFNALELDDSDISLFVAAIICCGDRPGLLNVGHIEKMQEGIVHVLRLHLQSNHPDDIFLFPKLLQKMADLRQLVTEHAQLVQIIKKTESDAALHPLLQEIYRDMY
SMILES,Potency [1],Potency [2],Potency [3],Potency [4],"activity change, negative = inhibition [5]","max response [5, 9] [%]","max response [5, 10] [%]",Potency [6],max response [7],max response [8]
CC(C)c1cc2c(c(O)c1O)[C@]1(C(=O)O)CCCC(C)(C)C1CC2 (some centres not stated),0.316 µM (active),inactive,inactive,inactive,4.21% (inactive),-11.1,-4.62,inactive,,
CC(C)N1C(=O)c2ccccc2NS1(=O)=O,inactive,,inactive,inactive,2.96% (inactive),13.1,17.2,inactive,-0.187% (inactive),-4.24% (inactive)
CC(=O)CC1CCCCN1 (configuration not stated),inactive,,inactive,inactive,4.86% (inactive),11.3,14.1,inactive,,
CCN1C[C@]2(COC)C(O)C[C@H](OC)[C@@]34C5C[C@]6(O)C(OC)C(O)[C@](OC(C)=O)(C5C6OC(=O)c5ccccc5)C(C(OC)C23)C14 (some centres not stated),inactive,,inactive,inactive,4.84% (inactive),13.6,24,inactive,,
CNC(=O)O/N=C(/C)SC,inactive,,inactive,inactive,3.26% (inactive),16.3,20.1,inactive,,
COc1cc2c3cc1Oc1c(OC)c(OC)cc4c1C(Cc1cccc(c1)Oc1ccc(c(O)c1)CC3N(C)CC2)N(C)CC4 (configuration not stated),inactive,,inactive,,6.04% (inactive),15.8,22.7,inactive,,
COC1=CC2C3Cc4ccc(OC)c(O)c4[C@]2(CCN3C)CC1=O (some centres not stated),inactive,,inactive,inactive,4.04% (inactive),-5.63,0.618,inactive,,
CCCCSP(=O)(SCCCC)SCCCC,inactive,,,inactive,12.5% (inactive),36.8,52,inactive,3.39% (inactive),-3.57% (inactive)
NC(=O)c1ccc(N)nc1,inactive,,,,2.67% (inactive),16.6,22.3,inactive,,
C/C=C(\C)C(=O)OC1CC(OC(C)=O)[C@@]2(C(=O)OC)COC3C2[C@@]12CO[C@](O)(C(=O)OC)C2[C@](C)(C12OC1(C)C1CC2OC2OC=C[C@]21O)C3O (some centres not stated),12.6 µM (active),inactive,inactive,inactive,-3.34% (inactive),-9.57,-10.6,inactive,,
